For eight compounds, Percent Effect results are on record in ChEMBL document CHEMBL3988442, “University of Dundee, Small-Polar-MMV Screening Library” (2021).

The structures appear in SMILES notation. For some of these results: Measured potencies and affinities stand elsewhere.

Common to all, as to parameters: scale not given: direction of the effect not stated beside the values
Assay [1] has as its target Protein translocase subunit SecA (Escherichia coli (strain K12)) (UniProt P10408). In words: Assay to Identify E. coli SecA ATPase Inhibitors. The assay is classed as functional. As to conditions: 30 µM.
Assay [2] addresses T1, Ubiquitin-activating enzyme e1, putative (Leishmania donovani (strain BPK282A1)) (UniProt E9BSI1).
T1 sequence (whole entry): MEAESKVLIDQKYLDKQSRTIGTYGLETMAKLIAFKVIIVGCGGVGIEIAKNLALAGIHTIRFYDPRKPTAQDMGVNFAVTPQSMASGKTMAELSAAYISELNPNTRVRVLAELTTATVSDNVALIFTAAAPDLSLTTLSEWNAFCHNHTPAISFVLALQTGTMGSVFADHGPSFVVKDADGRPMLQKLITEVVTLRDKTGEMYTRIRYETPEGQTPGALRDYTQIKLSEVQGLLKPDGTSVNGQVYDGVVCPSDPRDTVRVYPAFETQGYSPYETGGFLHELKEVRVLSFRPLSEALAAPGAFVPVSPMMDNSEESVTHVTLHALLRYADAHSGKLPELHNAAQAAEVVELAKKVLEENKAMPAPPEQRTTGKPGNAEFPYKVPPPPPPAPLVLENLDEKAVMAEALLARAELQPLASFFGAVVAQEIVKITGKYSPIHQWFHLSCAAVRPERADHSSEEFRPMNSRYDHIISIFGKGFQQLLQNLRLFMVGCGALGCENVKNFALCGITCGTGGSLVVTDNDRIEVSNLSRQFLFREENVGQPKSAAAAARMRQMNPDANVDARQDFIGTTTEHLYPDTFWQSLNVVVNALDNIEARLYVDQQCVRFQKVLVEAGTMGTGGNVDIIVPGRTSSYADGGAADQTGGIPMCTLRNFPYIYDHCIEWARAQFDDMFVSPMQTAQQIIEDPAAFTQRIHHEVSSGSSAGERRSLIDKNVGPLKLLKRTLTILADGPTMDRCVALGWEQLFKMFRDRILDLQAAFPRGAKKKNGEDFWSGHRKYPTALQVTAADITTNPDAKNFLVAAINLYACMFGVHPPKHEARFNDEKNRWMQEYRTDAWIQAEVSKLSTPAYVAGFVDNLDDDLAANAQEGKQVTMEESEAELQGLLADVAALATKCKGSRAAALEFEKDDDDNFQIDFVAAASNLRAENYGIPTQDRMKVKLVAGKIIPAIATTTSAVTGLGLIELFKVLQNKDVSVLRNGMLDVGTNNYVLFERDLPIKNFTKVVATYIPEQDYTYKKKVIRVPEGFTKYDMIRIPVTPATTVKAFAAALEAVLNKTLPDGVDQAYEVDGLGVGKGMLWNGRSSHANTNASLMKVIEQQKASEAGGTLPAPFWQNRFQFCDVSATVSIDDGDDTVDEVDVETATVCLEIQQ
In words: Leishmania donovani Ubiquitin Activating Enzyme (LdE1). The format is functional. As to conditions: 30 µM.

Assay [3] addresses AMP-activated protein kinase, AMPK (Homo sapiens) (UniProt P54646+O43741+P54619+Q9UGJ0+Q9Y478+Q13131+Q9UGI9). In words: AMP-dependent Kinase enzyme assay. An in vitro enzyme assay that detects ADP turnover that is directly proportional to AMPK activity. This uses naive AMPK that is activated during the assay with MK-8722. The format is functional. As to conditions: 30 µM.
Assay [4] has as its target Sialic acid-binding Ig-like lectin 9 (Homo sapiens) (UniProt Q9Y336). The assay is described as follows: Hs-Siglec9 ALPHAscreen SOP 20170721. Conditions: 10 µM. For orientation: Alpha assays give light when donor and acceptor beads are brought close together.
The subject of assay [5] is Trypanosoma cruzi. In words: Trypanosoma cruzi phosphomannomutase and mannose-1-phosphate guanylyltransferase assay. The assay is classed as functional. As to conditions: 10 µM.
The target in assay [6] is T2, Arginase-2, mitochondrial (Homo sapiens) (UniProt P78540).
T2 sequence (whole entry): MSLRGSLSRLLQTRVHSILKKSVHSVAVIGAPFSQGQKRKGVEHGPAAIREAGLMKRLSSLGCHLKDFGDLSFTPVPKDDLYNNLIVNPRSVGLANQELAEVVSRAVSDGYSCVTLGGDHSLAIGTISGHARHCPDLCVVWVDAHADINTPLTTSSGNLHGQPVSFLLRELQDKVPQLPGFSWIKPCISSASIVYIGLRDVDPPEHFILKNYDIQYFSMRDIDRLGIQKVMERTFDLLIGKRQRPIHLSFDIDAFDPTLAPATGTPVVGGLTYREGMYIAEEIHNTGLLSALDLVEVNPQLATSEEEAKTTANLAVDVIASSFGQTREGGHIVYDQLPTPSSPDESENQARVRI
In words: in vitro enzyme assay to detect the production of urea directly proportional to the activity of Arginase II. Note: in the data most compounds retested in dose-response had high values. As to conditions: 33.3 µM. The format is functional.

Assay [7] deals with T3, Proteasome subunit beta (Trypanosoma cruzi) (UniProt O96673).
T3 sequence (whole entry): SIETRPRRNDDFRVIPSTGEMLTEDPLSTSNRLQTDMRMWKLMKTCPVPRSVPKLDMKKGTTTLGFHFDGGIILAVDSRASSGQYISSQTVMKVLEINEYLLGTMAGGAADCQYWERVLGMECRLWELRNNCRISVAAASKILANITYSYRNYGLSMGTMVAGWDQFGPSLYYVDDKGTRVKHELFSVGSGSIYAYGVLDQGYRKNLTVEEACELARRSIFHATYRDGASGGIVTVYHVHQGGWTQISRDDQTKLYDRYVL
The assay is described as follows: Trypanosoma cruzi proteasome chymotrypsin-like activity (TcProtChymo) assay. Note: in the data most compounds retested in dose-response had high values. The format is functional. As to conditions: 9.37 µM.

The species named for assay [8] is Homo sapiens. The assay is described as follows: To identify inhibition of the IFN signalling (Jak-Stat) pathway via expression of an eGFP reporter gene under the control of an IFN-stimulated response element (ISRE) containing MxA promoter. As to conditions: 30 µM. The assay is classed as functional.
For assay [9], the target named is T4, Tyrosyl-tRNA synthetase, putative (Trypanosoma cruzi (strain CL Brener)) (UniProt Q4DSP6).
T4 sequence (whole entry): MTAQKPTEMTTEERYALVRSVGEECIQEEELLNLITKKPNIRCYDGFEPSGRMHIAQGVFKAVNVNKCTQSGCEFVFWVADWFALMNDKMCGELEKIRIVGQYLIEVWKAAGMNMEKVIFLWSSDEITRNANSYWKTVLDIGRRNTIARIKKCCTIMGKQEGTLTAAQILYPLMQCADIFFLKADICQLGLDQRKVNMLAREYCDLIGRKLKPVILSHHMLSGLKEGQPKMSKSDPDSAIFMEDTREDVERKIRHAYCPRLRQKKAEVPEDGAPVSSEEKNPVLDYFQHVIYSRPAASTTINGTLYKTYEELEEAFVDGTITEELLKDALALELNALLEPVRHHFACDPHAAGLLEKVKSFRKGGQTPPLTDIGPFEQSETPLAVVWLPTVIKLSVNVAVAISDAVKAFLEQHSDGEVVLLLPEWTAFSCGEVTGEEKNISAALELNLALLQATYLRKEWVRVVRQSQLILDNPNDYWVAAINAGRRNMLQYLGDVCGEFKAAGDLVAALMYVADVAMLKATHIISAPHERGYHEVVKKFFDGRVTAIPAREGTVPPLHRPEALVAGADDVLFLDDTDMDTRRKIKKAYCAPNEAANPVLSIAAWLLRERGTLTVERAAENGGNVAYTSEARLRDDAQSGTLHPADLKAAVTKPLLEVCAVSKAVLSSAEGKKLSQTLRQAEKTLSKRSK
The assay is described as follows: Trypanosoma cruzi tyrosyl tRNA synthetase (TcYRS) _High Tyrosine SOP. Note: in the data most compounds retested in dose-response had high values. The format is functional. As to conditions: 30 µM.

Assay [10] has as its target T4, Tyrosyl-tRNA synthetase, putative (Trypanosoma cruzi (strain CL Brener)). The assay is described as follows: Trypanosoma cruzi tyrosyl tRNA synthetase (TcYRS) SOP. The format is functional. As to conditions: 30 µM.
The target in assay [11] is Chromo domain-containing protein 1 (Saccharomyces cerevisiae (strain ATCC 204508 / S288c) (Baker's yeast)) (UniProt P32657). In words: ScCHD-1 Enzyme Inhibition Assay. Note: in the data most compounds retested in dose-response had high values. The assay is classed as functional. Conditions: 30 µM.
Sequence of Chromo domain-containing protein 1 (Saccharomyces cerevisiae (strain ATCC 204508 / S288c) (Baker's yeast)) (P32657 whole entry, the tested form may be a part): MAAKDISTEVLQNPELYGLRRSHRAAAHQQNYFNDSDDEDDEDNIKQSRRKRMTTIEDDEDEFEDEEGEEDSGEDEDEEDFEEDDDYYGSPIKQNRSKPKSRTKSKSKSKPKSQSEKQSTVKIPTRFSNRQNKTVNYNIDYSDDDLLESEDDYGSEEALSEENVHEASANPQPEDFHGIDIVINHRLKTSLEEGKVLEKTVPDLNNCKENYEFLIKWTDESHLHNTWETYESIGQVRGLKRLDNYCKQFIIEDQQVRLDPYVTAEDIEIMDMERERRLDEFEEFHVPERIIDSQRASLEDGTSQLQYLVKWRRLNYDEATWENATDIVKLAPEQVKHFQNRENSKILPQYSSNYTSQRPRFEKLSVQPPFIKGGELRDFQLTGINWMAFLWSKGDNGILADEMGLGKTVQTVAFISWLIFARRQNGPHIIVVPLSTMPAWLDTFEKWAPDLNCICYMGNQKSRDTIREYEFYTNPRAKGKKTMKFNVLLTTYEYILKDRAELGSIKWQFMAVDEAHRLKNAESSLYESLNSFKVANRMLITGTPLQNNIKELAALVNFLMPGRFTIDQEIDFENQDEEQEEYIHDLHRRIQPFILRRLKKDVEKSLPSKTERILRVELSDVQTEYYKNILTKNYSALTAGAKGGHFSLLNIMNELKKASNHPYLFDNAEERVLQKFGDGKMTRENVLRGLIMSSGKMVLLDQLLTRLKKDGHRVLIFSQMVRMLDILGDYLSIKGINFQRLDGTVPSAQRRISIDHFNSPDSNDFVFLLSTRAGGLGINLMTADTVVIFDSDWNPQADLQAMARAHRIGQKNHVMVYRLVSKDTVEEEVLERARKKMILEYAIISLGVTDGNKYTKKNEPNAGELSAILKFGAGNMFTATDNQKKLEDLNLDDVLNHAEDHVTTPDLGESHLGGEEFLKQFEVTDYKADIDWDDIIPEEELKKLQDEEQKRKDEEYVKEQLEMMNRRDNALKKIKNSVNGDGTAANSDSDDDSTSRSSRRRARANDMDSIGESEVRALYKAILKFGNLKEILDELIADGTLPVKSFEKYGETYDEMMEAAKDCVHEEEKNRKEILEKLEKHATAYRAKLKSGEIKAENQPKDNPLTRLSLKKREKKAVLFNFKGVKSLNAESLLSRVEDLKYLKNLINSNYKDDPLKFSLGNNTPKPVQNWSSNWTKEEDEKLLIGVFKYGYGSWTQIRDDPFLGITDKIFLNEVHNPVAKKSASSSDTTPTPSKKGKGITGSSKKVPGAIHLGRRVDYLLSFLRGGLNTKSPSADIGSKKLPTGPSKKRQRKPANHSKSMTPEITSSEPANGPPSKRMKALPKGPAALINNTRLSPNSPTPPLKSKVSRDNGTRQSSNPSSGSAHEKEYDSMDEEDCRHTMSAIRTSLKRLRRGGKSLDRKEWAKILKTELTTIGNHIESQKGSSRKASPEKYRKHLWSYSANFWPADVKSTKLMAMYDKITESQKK

Sequence of Protein translocase subunit SecA (Escherichia coli (strain K12)) (P10408 whole entry): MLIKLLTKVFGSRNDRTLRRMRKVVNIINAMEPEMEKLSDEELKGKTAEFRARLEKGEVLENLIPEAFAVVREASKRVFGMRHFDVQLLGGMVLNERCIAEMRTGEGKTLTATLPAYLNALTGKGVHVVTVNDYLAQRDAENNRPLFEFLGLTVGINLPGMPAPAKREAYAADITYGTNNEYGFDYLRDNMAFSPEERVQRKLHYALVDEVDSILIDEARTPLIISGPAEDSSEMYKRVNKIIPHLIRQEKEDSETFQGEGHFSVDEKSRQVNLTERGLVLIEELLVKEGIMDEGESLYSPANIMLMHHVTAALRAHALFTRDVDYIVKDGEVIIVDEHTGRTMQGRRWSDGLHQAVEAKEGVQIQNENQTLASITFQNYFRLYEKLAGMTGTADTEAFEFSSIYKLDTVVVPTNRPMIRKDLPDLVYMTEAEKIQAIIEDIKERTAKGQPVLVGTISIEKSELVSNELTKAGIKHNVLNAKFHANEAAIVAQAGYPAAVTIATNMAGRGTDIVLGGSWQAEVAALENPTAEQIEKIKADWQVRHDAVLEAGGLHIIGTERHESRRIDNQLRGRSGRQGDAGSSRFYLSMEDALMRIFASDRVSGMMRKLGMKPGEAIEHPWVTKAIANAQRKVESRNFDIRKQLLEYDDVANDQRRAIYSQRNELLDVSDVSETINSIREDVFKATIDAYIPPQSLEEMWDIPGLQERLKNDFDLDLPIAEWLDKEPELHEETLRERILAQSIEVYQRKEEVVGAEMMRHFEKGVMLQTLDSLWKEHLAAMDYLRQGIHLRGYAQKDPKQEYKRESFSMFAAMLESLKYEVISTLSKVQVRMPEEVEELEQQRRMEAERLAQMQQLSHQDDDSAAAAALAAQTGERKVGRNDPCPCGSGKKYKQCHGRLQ
Sequence of Sialic acid-binding Ig-like lectin 9 (Homo sapiens) (Q9Y336 whole entry): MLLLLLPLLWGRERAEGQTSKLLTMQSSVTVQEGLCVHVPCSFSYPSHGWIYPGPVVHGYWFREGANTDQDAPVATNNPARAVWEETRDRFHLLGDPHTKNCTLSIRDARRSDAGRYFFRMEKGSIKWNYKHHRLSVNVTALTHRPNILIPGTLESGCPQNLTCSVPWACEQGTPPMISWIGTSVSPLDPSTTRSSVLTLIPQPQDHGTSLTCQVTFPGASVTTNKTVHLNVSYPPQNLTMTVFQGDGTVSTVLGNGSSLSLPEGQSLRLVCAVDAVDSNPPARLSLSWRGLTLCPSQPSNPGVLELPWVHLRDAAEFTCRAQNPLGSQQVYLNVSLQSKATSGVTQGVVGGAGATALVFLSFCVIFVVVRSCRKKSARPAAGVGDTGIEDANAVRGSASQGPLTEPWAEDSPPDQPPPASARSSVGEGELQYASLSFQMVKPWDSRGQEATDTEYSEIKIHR

As for `CN(Cc1ccccc1O)C(=O)NC1CCCN(c2ncccn2)C1` (stereo not drawn), the Percent Effect is -1.53% in assay [1]; 15.8% in [2]; 0.343% in [3]; -3.02% in assay [4]; -7.89% in [5]; -1.53% in [6]. For the same compound, the Percent Effect in [7] is 6.01%; in [8], 26.3%; in assay [9], 2.45%; in assay [10] it was 7.32%; in assay [11], -8.65%.

On to `Cc1nc(CN(C)C2CCN(CC(=O)NC3CCOCC3)C2)no1` (stereo not drawn), for which the Percent Effect in assay [1] was -1.63%; in [2], 16.2%; in [3] it was -9.99%; in assay [4], 0.0133%; in assay [5], -0.836%; in assay [6], -3.14%. The Percent Effect in assay [7] was 11.1%; in assay [8] it was 11.9%; in [9], 5.94%; in [10], 18.3%; in [11], -5.55%.

As for `Cn1ccc(C(=O)N2CCCC(n3cncn3)C2)cc1=O` (stereo not drawn), the Percent Effect in assay [1] was -7.5%; in [2], 10.4%; in [3], -3.42%; in [4] it was 0.542%; in assay [5], 5.97%; in [6], -6.11%. Further, the Percent Effect was 11.9% in assay [7]; -3.24% in assay [8]; 3.81% in [9]; 9.41% in [10]; -18.8% in [11].

For `CC(=O)N1CCN(c2cc(-c3ccccc3)nc3c(C)c(C)nn23)CC1`, the Percent Effect in [1] was -6.15%; in assay [2] it was -11%; in assay [3], -6.13%; in assay [4] it was 6.66%; in assay [5] it was 4.96%; in assay [6], 2.4%. Besides, the Percent Effect in assay [7] was 16.2%; in [8] it was 4.69%; in assay [9], 7.29%; in [10] it was 8.64%; in assay [11], -7.72%.

For the compound `N#Cc1cn(CC(=O)NC2CC2)c2ccc(Br)cc2c1=O`, the Percent Effect is -3.54% in assay [1]; -2.67% in assay [2]; -3.82% in assay [3]; -2.14% in assay [4]; -1.27% in [5]; 2.6% in assay [6]. Also, the Percent Effect is 14.7% in assay [7]; -0.582% in [8]; 0.546% in assay [9]; -3.7% in assay [10]; 74.8% in assay [11].

For the compound `Cc1ccc(CN2CCC[C@]3(C(=O)O)CN(c4ncccn4)C[C@@H]3C2)o1`, the Percent Effect in assay [1] is -3.35%; in assay [2], 5.33%; in assay [3] it was -3.88%; in assay [4], 3.31%; in assay [5], 0.579%; in assay [6] it was -39.6%. Moreover, the Percent Effect in assay [7] was 3.59%; in assay [8], -0.723%; in assay [9] it was 5.21%; in [10], -15%; in assay [11], -7.67%.

With `CCNC(=O)N1CCC2(C1)c1ccccc1S(=O)(=O)N2CCC(C)C` (stereo not drawn), the Percent Effect in [1] is -3.49%; in assay [2] it was 5.33%; in assay [3] it was 5.91%; in assay [4] it was -1.77%; in assay [5], 5.99%; in assay [6], -52.5%. Also, the Percent Effect in assay [7] was 5.3%; in assay [8], -14.8%; in [9], 1.04%; in assay [10] it was 0%; in assay [11], -0.42%.

`CC(c1nc(C2CC2)no1)N1CCN(CCOCC(F)(F)F)CC1` (stereo not drawn): the Percent Effect in [1] is -1.74%; in assay [2] it was -2.7%; in [3], -7.35%; in assay [4], 10.2%; in assay [5], 1.95%; in [6], -0.185%. Moreover, the Percent Effect came to 1.08% in assay [7]; 21% in assay [8]; 2.97% in assay [9]; 11% in [10]; 1.39% in assay [11].
